“And” between values parts separate entries of the source, which are not always exact repeats. Identical values can stand only once. Out of some 77,000 compounds screened, about 4,600 (6%) were called active. Another 1% or so got no clear call; they are omitted. The sample holds actives, similar compounds and a random draw of the others, so the mix is not that of the screen.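 Rule for the calls: active = mean inhibition above about 93%, with at least 55% of replicates each passing it (limit read from the data, passing the limit was not always enough); inconclusive = only one of those two conditions holds; inactive = neither condition holds.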
Assay: growth inhibition of T. cruzi in host fibroblasts – cell-based, beta-gal Tulahuen parasites, NIH3T3 host, luminescence, primary screen (AID 624255)
Settings: T. cruzi beta-gal in NIH3T3, GalScreen luminescence, 90 h; at 8.34 µM; hits give high values
In the case of CN1CCN(C(=O)C[C@@H]2C=C[C@@H](NS(=O)(=O)c3cccc(F)c3)[C@@H](CO)O2)CC1, the inhibition is reported as -46.4% (inactive). With CO[C@H]1CN(C)C(=O)c2cc(NC(=O)C3CC3)ccc2OC[C@@H](C)N(CCc2ccccc2)C[C@H]1C the inhibition was 11.1% (inactive). With C[C@H](O)C#Cc1ccc([C@@H]2[C@H](CO)N3CCCCN(CC4CC4)C[C@@H]23)cc1 the inhibition was 8.49% (inactive). For COc1ccc(NC(=O)N(C)C[C@H]2Oc3cc(-c4ccncc4)ccc3S(=O)(=O)N([C@H](C)CO)C[C@H]2C)cc1, the inhibition was 70.2% (inactive). For COc1ccc(NC(=O)Nc2ccc3c(c2)[C@H]2C[C@H](CC(=O)NC4CCCCC4)O[C@H](CO)[C@H]2O3)cc1, the inhibition was -22.1% (inactive). With CCC(=O)N1CCCCN2[C@H](C1)[C@@H](c1ccc(C#CCOC)cc1)[C@@H]2CO the inhibition was 14% (inactive). In the case of OC[C@@H]1Nc2ccc(-c3ccc(F)cc3)cc2[C@@H]2[C@H]1CCN2Cc1ccc(F)cc1, the inhibition is reported as 22.6% (inactive). For Cc1ccc(S(=O)(=O)N[C@@H]2CC[C@H](CCNC(=O)C3CCOCC3)O[C@@H]2CO)cc1, the inhibition was 2.56% (inactive). With C[C@@H]1CN([C@@H](C)CO)C(=O)c2cc(NC(=O)C3CCCCC3)ccc2O[C@@H](C)CCCCO[C@@H]1CN(C)C(=O)Nc1ccccc1 the inhibition was 3.47% (inactive). For C[C@@H]1CN([C@@H](C)CO)C(=O)c2ccccc2-c2ccccc2CO[C@H]1CN(C)C(=O)Nc1ccccc1, the inhibition was 24.6% (inactive). With CC(=O)N1[C@H](CO)[C@@H](c2ccc(-c3ccc(F)cc3)cc2)[C@H]1CNC(=O)C1CC1 the inhibition was -36% (inactive). In the case of Cc1ccccc1S(=O)(=O)N1CC[C@H]2[C@H](CO)Nc3ccc(-c4cccc(F)c4)cc3[C@H]21, the inhibition is reported as 100% (active). With C[C@H]1CN([C@@H](C)CO)C(=O)CCCn2nncc2CO[C@H]1CN(C)Cc1ccccc1 the inhibition was -4.75% (inactive). With CNC(=O)C[C@H]1CC[C@H]2[C@H](COc3ccc(NC(=O)Nc4cccc(C)c4)cc3C(=O)N2C)O1 the inhibition was 12.8% (inactive). For O=C(C[C@@H]1C[C@H]2c3cc(NS(=O)(=O)c4ccc(F)cc4)ccc3O[C@H]2[C@H](CO)O1)NC1CCCC1, the inhibition was -34% (inactive). With C[C@H]1CN([C@@H](C)CO)C(=O)c2ccccc2-c2ccccc2CO[C@@H]1CN(C)S(=O)(=O)c1ccc(C(F)(F)F)cc1 the inhibition was 105% (active). For CC(=O)N1[C@H](CNC(=O)C2CC2)[C@@H](c2ccc(-c3cccc(F)c3)cc2)[C@@H]1CO, the inhibition was 98.8% (active). With C[C@H](CO)N1C[C@H](C)[C@@H](CN(C)C(=O)C2CCCCC2)Oc2cc(-c3ccccc3)ccc2S1(=O)=O the inhibition was 103% (active). With COCC(=O)N1C[C@H]2[C@@H](c3ccccc31)[C@@H](CO)N2Cc1ccccc1 the inhibition was -14.2% (inactive). For COc1ccc(NC(=O)Nc2ccc3c(c2)C(=O)N([C@@H](C)CO)C[C@H](C)[C@H](CN(C)C(=O)Nc2ccccc2)OCCCC[C@@H](C)O3)cc1, the inhibition was 54% (inactive). With O=C(N[C@H]1CC[C@H](CCNS(=O)(=O)c2ccc(F)cc2)O[C@H]1CO)c1cccnc1 the inhibition was 14.1% (inactive). In the case of COC(=O)C[C@@H]1CC[C@@H]2[C@H](COc3ccc(NS(=O)(=O)c4ccccc4F)cc3C(=O)N2C)O1, the inhibition is reported as 27.2% (inactive). For C[C@H](CO)N1C[C@H](C)[C@H](CN(C)S(C)(=O)=O)Oc2ncc(C3=CCCCC3)cc2C1=O, the inhibition was 47.7% (inactive). In the case of O=C(C[C@H]1CC[C@@H]2[C@H](COC[C@@H](O)CN2C(=O)Nc2cccc(F)c2)O1)NCc1ccccc1F, the inhibition is reported as -36.9% (inactive). With COCC(=O)Nc1ccc2c(c1)OC[C@H](C)N(C(=O)c1ccccn1)C[C@@H](C)[C@H](OC)CN(C)C2=O the inhibition was 26.6% (inactive). With O=C(c1ccncc1)N1CCCCN2[C@H](CO)[C@@H](c3ccc(C#Cc4ccccn4)cc3)[C@H]2C1 the inhibition was 91.2% (inactive). In the case of Cc1cccc(S(=O)(=O)N2CC[C@@H]3[C@H]2c2cc(C#Cc4ccc(F)cc4)ccc2N[C@@H]3CO)c1, the inhibition is reported as 12.4% (inactive). In the case of CN1C(=O)c2cc(NC(=O)c3ccccc3)ccc2OC[C@@H]2O[C@@H](CC(=O)NC3CCCC3)CC[C@H]21, the inhibition is reported as 18.9% (inactive). For CC(C)NC(=O)N(C)C[C@H]1OCCCC[C@H](C)Oc2ccc(NC(=O)Nc3ccc(C(F)(F)F)cc3)cc2C(=O)N([C@H](C)CO)C[C@@H]1C, the inhibition was 36.4% (inactive). For Cc1ccc(-c2cnc3c(c2)C(=O)N([C@H](C)CO)C[C@@H](C)[C@H](CN(C)Cc2ccccc2C(=O)O)O3)cc1, the inhibition was -6.32% (inactive). In the case of CN1C(=O)c2cc(NC(=O)c3cnccn3)ccc2OC[C@@H]2O[C@H](CC(=O)N[C@@H]3CCN(Cc4ccccc4)C3)CC[C@@H]21, the inhibition is reported as 105% (active). With O=C(C[C@@H]1CC[C@H]2[C@@H](COC[C@@H](O)CN2C(=O)c2ccc3c(c2)OCO3)O1)NC1Cc2ccccc2C1 the inhibition was -11.4% (inactive). For CC(=O)N(C)C[C@@H]1Oc2cc(-c3cccc(F)c3)ccc2S(=O)(=O)N([C@H](C)CO)C[C@H]1C, the inhibition was 31.3% (inactive). With O=C(C[C@@H]1C=C[C@H](NC(=O)Nc2ccc3c(c2)OCO3)[C@H](CO)O1)NCc1ccccc1 the inhibition was 17.2% (inactive). With CCC(=O)N(C)C[C@H]1Oc2cc(C#CC3CC3)ccc2S(=O)(=O)N([C@@H](C)CO)C[C@@H]1C the inhibition was 3.97% (inactive). For C[C@@H]1CN([C@H](C)CO)C(=O)c2cc(NC(=O)c3ccccc3)ccc2O[C@@H](C)CCCCO[C@H]1CN(C)S(=O)(=O)c1ccccc1, the inhibition was -19.9% (inactive). For CC(=O)N1[C@H](C(=O)N(C)C)[C@@H](CO)[C@@H]2Cn3c(ccc(-c4ccccc4)c3=O)[C@@H]21, the inhibition was 16.7% (inactive). In the case of CN1c2ccc(-c3cccc(C#N)c3)cc2[C@H]2[C@H](CCN2S(=O)(=O)c2cccc(F)c2)[C@@H]1CO, the inhibition is reported as 41.7% (inactive). In the case of C[C@H](CO)N1C[C@H](C)[C@H](CN(C)Cc2ccccc2)Oc2ncc(-c3ccccc3)cc2C1=O, the inhibition is reported as 23.4% (inactive) and 14.8% (inactive). For COc1ccccc1C#Cc1ccc([C@@H]2[C@@H](CO)N3CCCCN(S(C)(=O)=O)C[C@@H]23)cc1, the inhibition was 77.3% (inactive). With N#C[C@@H]1[C@@H](c2ccc(C3=CCCCC3)cc2)[C@@H](CO)N1C(=O)c1cccc(F)c1 the inhibition was 5.72% (inactive). With C[C@@H]1CN([C@@H](C)CO)S(=O)(=O)c2ccc(C#Cc3cccnc3)cc2O[C@@H]1CN(C)C the inhibition was -8.96% (inactive). With CCC(=O)N(C)C[C@H]1Oc2ncc(-c3ccc(C#N)cc3)cc2C(=O)N([C@@H](C)CO)C[C@H]1C the inhibition was 51.9% (inactive). For C[C@H]1CN([C@@H](C)CO)S(=O)(=O)c2ccc(C#CC3CCCC3)cc2O[C@@H]1CN(C)C(=O)c1cccc(F)c1, the inhibition was 115% (active). For C[C@H](CO)N1C[C@H](C)[C@@H](CN(C)S(=O)(=O)c2cccc(F)c2)Oc2ncc(-c3cccc(F)c3)cc2C1=O, the inhibition was 49.3% (inactive). With CN1c2ccc(C3=CCCCC3)cc2[C@H]2[C@H](CCN2S(=O)(=O)c2ccccc2)[C@@H]1CO the inhibition was 86.7% (inactive). In the case of COc1ccccc1C#Cc1ccc([C@H]2[C@H](CO)N3CCCCN(C(=O)C4CCC4)C[C@@H]23)cc1, the inhibition is reported as 109% (active). In the case of CCCN(C)C[C@H]1Oc2cc(C#CCC(C)C)ccc2S(=O)(=O)N([C@H](C)CO)C[C@H]1C, the inhibition is reported as 75.8% (inactive). For COc1ccc(S(=O)(=O)N2CCCCN3[C@H](C2)[C@H](c2ccc(C#CCC(C)C)cc2)[C@@H]3CO)cc1, the inhibition was 103% (active). In the case of Cn1cnc(S(=O)(=O)N2C[C@H](O)COC[C@@H]3O[C@H](CC(=O)NC4CCCC4)CC[C@H]32)c1, the inhibition is reported as 5.65% (inactive). For Cc1ccc(S(=O)(=O)Nc2ccc3c(c2)C(=O)N([C@H](C)CO)C[C@@H](C)[C@H](CN(C)Cc2ccccc2)OCCCC[C@H](C)O3)cc1, the inhibition was 85.7% (inactive). For C[C@@H]1CN([C@@H](C)CO)S(=O)(=O)c2ccc(-c3ccncc3)cc2O[C@@H]1CN(C)C(=O)Nc1ccc(F)cc1, the inhibition was 100% (active). In the case of COCC(=O)N(C)C[C@H]1Oc2ncc(-c3cccc(OC)c3)cc2C(=O)N([C@H](C)CO)C[C@H]1C, the inhibition is reported as -6.11% (inactive). With Cn1cnc(CCNC(=O)C[C@H]2CC[C@H]3[C@@H](COC[C@@H](O)CN3C(=O)Nc3ccc(C(F)(F)F)cc3)O2)c1 the inhibition was 28.4% (inactive). For O=C(NCC1CC1)[C@H]1[C@H](CO)[C@H]2Cn3c(ccc(/C=C/c4ccccc4)c3=O)[C@@H]1N2C(=O)C1CCC1, the inhibition was -126% (inactive). For COc1ccccc1C#Cc1ccc([C@@H]2[C@H](CO)N3CCCCN(C(=O)C4CC4)C[C@@H]23)cc1, the inhibition was 110% (active). In the case of CC(=O)N1[C@H](CN(CC2CCC2)C(=O)CN(C)C)[C@@H](c2ccccc2)[C@@H]1CO, the inhibition is reported as 54.9% (inactive). With CCC(=O)Nc1ccc2c(c1)C(=O)N(C)[C@H]1CC[C@H](CC(=O)NC3Cc4ccccc4C3)O[C@H]1CO2 the inhibition was 37.2% (inactive). For COc1cccc(S(=O)(=O)N2C[C@@H](O)COC[C@H]3O[C@@H](CC(=O)N4CCOCC4)CC[C@@H]32)c1, the inhibition was 22.5% (inactive). With C[C@@H]1CN([C@@H](C)CO)C(=O)c2cc(NC(=O)C3CCCCC3)ccc2O[C@@H](C)CCCCO[C@H]1CN(C)Cc1ccncc1 the inhibition was 106% (active).
